TWEAK-Fn14 inh: blocks TWEAK-Fn14 interaction in a reporter cell assay | TWEAK-stimulated Fn14 reporter cells, luciferase luminescence, 8 h | inhibition, % at 10 µM | hit rate 2% among 360,000 | AID 1159606; in the data active means inhibition above about 50%
HIF-2a inh: inhibitors of HIF-2a. inhibition, % at 18.8 µM. 786-0 RCC cells HIF-2a reporter, luciferase luminescence, overnight. hit rate 0.72% among 360,000;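 active means inhibition of the luminescence signal of 40% or more relative to plate controls, in a single-dose primary screen at 18.75 µM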
CF NFkB inh: blocks PAF-induced NF-kB reporter in cystic fibrosis cells | KKLEB NF-kB-GFP reporter, GFP fluorescence overnight | inhibition, % at 5 µM | hit rate 0.86% among 360,000 | AID 588850;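 active means at least 50% inhibition at 5 µM, scaled per plate between neutral and stimulator controls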;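 further: PAF is a Pseudomonas aeruginosa culture filtrate used as stimulus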
Peg3 promoter: reduces Peg3 promoter-driven luciferase expression in HeLa | inhibition, % at 20 µM | hit rate 1.7% among 360,000 | HeLa PEG-Prom luciferase reporter, luminescence, overnight | AID 588405;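 active means inhibition of at least 50% at 20 µM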
TROY signal inh: TROY signaling inhibition | Q293 LMP1-TROYcd NF-kB luciferase reporter, 4 h | inhibition, % at 10 µM | hit rate 0.98% among 360,000 | AID 1347056;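 active means compounds whose plate-normalised and pattern-corrected inhibition of the luciferase reporter signal at the single screening dose is 50% or more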
KKLEB tox: counter-screen for CF NF-kB inhibitors: cytotoxicity | KKLEB CF airway cells viability, ATPlite luminescence, overnight; hits give low values; cells stimulated with P. aeruginosa culture filtrate | activity change (cytotoxicity), % at 5 µM | hit rate 0.36% among 360,000 | AID 602141;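 active means corrected activity change at or below -50% at 5 µM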
Numbers stand for hits; i = inactive; nt = not tested or not shown. An excerpt weighted towards active compounds, which were near 3.9% of everything screened.

SMILES	TWEAK-Fn14 inh	HIF-2a inh	CF NFkB inh	Peg3 promoter	TROY signal inh	KKLEB tox
COc1cccc(C(C)(O)c2nc(-c3cc(F)cc(F)c3)cs2)c1 (centres undefined)	54.2	i	i	i	i	i
Cc1ccc(Cc2cnc(NC(=O)c3ccco3)s2)cc1	57.8	i	i	i	i	i
COc1ccc(/C=C2\SC(=S)N(CCCC(=O)Nc3cc(C)on3)C2=O)cc1OC	i	i	i	i	i	i
O=C(CN1C(=O)c2ccccc2S1(=O)=O)Nc1ncc(Cl)cc1Cl	75	i	i	58	55	i
Cc1ccccc1Cn1ccc(NC(=O)c2cnn3cccnc23)n1	i	i	i	i	i	i
COCCNC(=O)CCCn1c(=O)c2cc(OC)c(OC)cc2n(CC(=O)Nc2ccc(F)cc2)c1=O	i	i	i	i	i	i
COc1ccc(CN2CCN(Cc3c[nH]c4ccccc34)CC2)cc1OC	i	i	i	i	i	i
Cc1ccccc1-n1sc2cc(F)ccc2c1=O	i	i	i	73	i	i
O=C1C(F)=CC(COC(c2ccccc2)(c2ccccc2)c2ccccc2)OC1n1cc(F)c(=O)[nH]c1=O (centres undefined)	109	87	90	98	i	-82
CC(=O)N1c2ccc3ccccc3c2C(C)CC12CCCCC2 (centres undefined)	i	i	i	i	i	i
N#Cc1c(C#N)c(SSc2c(C#N)c(C#N)c(N)n2-c2ccccc2)n(-c2ccccc2)c1N	i	i	88	105	i	-89
Cc1csc(N=Nc2ccc(N(C)C)cc2)[n+]1[O-]	86	i	i	i	75	i
Cc1nn(C)c(=O)n1N(C)c1ncc(C(F)(F)F)cc1Cl	i	i	i	67	i	i
Cc1cccc2nc(CSc3nc4[nH]ncc4c(=O)n3-c3ccccc3Cl)cc(=O)n12	i	i	i	i	i	i
CCCCN1C=CC(=C2N=c3cccc([N+](=O)[O-])c3=N2)C=C1	i	i	i	i	i	i
COc1ccccc1CN1CCN(Cc2ccc3ccccc3c2)CC1	i	i	i	i	i	i
O=C(O)c1ccccc1Nc1cc(Cl)c2nonc2c1[N+](=O)[O-]	i	i	i	i	i	i
CCCCc1ccc(Nc2nc(CCC)cc(=O)[nH]2)cc1	i	i	i	i	i	i
O=[N+]([O-])c1c(Nc2ccccn2)cc(Cl)c2nonc12	i	96	67	108	i	i
Cc1csc2c(N3CCN(C(=S)Nc4ccc(C(F)(F)F)cc4)CC3)ncnc12	i	i	i	i	i	i
COC(=O)C1=C(C)N(Cc2ccccc2)C(=NCC(C)C)N[C@H]1c1cccc(F)c1	i	i	i	83	i	i
COc1ccc2cc3cc(C(=O)NCCc4ccc(OC)c(OC)c4)oc3nc2c1	66	i	i	53	i	i
Nc1nonc1-n1nnc(C(=O)N/N=C/c2cc(Cl)ccc2O)c1CN1CCCCCC1	i	i	i	53.7	i	i
S=c1sc2c(N3CCN(Cc4ccccc4)CC3)ncnc2n1-c1ccccc1	58	i	i	i	56	i
CCOC(=O)c1c(CSc2ccccc2)n(C)c2cc(Br)c(OCC(O)CNC(CO)(CO)CO)cc12 (centres undefined)	i	i	i	97	i	i
SMILES	TWEAK-Fn14 inh	HIF-2a inh	CF NFkB inh	Peg3 promoter	TROY signal inh	KKLEB tox
Cc1ccc(S(=O)(=O)NC(=O)NC(=O)N(C)S(=O)(=O)c2ccc(C)cc2)cc1	i	i	i	i	i	i
O=[N+]([O-])c1cccc(Oc2ncccc2[N+](=O)[O-])c1	i	i	i	i	i	i
Cn1ccnc1Sc1cc(NCCCO)c([N+](=O)[O-])c2nonc12	i	i	i	85	i	i
O=c1cc[nH]c2ccc(Cl)cc12	i	i	i	i	i	i
COc1ccc2nc(NC(=O)c3ccco3)sc2c1	81	i	i	i	i	i
CC(=O)c1ccc(OCc2cc(C(=O)NCCc3ccc(Cl)cc3)no2)cc1	i	i	i	i	i	i
COC(=O)C1=C(C)N(Cc2ccccc2)C(=NCc2ccc(OC)cc2)N[C@H]1c1cccc(F)c1	i	i	i	102	i	i
O=C(O)c1cccc(NC(=S)NC(NC(=O)c2cccc([N+](=O)[O-])c2)C(Cl)(Cl)Cl)c1 (centres undefined)	i	i	i	i	i	i
CCCOc1ccc(C(=O)C(c2ccccc2)N2CCOCC2)cc1 (centres undefined)	i	i	i	i	i	i
CN1CCN(C2CC(=O)N(c3ccc4c(c3)OCCO4)C2=O)CC1 (centres undefined)	i	i	i	i	i	i
O=C1/C(=C/c2ccccc2)CCCc2ccccc21	i	i	i	i	i	i
NC1=NC[C@H](c2ccccc2)N1CCc1cc(C(F)(F)F)cc(C(F)(F)F)c1	i	i	i	98	i	i
O=C(CCCOc1ccccc1)N1CCCCC1	86	i	i	i	58	i
O=C(Nc1nc(-c2cccs2)cs1)c1ccc(S(=O)(=O)N2CCCCC2)cc1	59	i	i	i	i	i
CCC(NC(=O)c1cc(COc2cncc(Cl)c2)on1)c1ccc(C)cc1 (centres undefined)	i	i	i	i	i	i
O=C(Nc1ccc2c(c1)OCCO2)C(c1ccnc2ccccc12)N1CCN(c2ccc(F)cc2)CC1 (centres undefined)	i	i	i	i	i	i
CN(C)C(CNC(=O)c1ccc(NS(=O)(=O)c2ccc(F)c(F)c2)cc1)c1ccccc1 (centres undefined)	i	i	i	i	i	i
O=C(NCc1ccccc1)c1cc(C2CCCCN2C(=O)CCc2ccccc2)on1 (centres undefined)	i	i	i	i	i	i
COc1ccc(Nc2ccnc(Nc3ccc(OC)cc3)n2)cc1	64	i	i	i	i	i
O=C(O)/C=C/c1ccc2ccccc2n1	i	i	i	i	i	i
Cc1ccc(N2CCN(C(=S)Nc3ccccc3)CC2)cc1	i	i	i	i	i	i
Cc1ccc2nc(N(CCCN(C)C)C(=O)c3cc(-c4cccs4)nc4ccccc34)sc2c1	i	i	i	107.3	i	i
Oc1[nH]c2ccccc2c1N=NC(=S)N1CCOCC1	104	i	i	53	i	i
CCCC/C=C1/CCC(CN(C)C)C1=O (centres undefined)	i	i	i	98	i	i
COc1ccccc1N1CCN(C(c2cccs2)c2nnnn2C2CCCC2)CC1 (centres undefined)	i	i	i	i	i	i
Oc1cccc2ccc(/C=C/c3ccccc3Cl)nc12	95	i	i	i	74	i

Screening data (PubChem BioAssay)
